From PubChem BioAssay AID2014 (Sanford-Burnham Center for Chemical Genomics, 2009) come the findings set out here.

Molecules are shown by their SMILES. Out of some 290,000 compounds screened, about 3,000 (1%) were called active. No rule for the calls is given here. Only a selection was taken, and actives are over-represented in it overall.

What is called inhibition is the drop in the measured response relative to a control, in per cent.

In the assay the target is Polyadenylate-binding protein 1 (Homo sapiens) (UniProt P11940). Description: blockers of PABP interaction with poly(A) – biochemical, fluorescence polarization, uHTS, primary screen (AID 2014).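 Also: calls also rest on retests at 20 µM and on dose response follow-up.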 The following applies: PABP-poly(A) RNA binding, stronger effect = higher value.
Polyadenylate-binding protein 1 (Homo sapiens), sequence (P11940 whole entry, looked up): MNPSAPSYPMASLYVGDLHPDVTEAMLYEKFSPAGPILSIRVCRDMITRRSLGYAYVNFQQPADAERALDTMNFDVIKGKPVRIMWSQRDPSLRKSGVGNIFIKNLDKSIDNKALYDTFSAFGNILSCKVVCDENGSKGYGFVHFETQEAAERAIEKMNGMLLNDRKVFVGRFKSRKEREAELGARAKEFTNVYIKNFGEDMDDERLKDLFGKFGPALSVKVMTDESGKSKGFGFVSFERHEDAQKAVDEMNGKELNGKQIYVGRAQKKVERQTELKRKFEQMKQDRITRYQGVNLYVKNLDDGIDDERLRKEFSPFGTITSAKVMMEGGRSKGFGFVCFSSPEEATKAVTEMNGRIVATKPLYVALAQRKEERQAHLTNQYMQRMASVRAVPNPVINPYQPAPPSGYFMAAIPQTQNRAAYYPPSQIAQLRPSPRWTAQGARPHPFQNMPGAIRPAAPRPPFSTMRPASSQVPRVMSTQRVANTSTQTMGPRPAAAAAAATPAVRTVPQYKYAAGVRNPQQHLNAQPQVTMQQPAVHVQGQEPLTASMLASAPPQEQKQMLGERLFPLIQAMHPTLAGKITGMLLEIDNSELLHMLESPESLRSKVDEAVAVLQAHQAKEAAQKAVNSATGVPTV

As for `CCOCc1nnc(NC(=O)CCS(=O)(=O)Cc2ccccc2)s1`, the inhibition (at 35 µM) was -0.4% (inactive).

Turning to `CCOC(=O)c1ccccc1NC(=O)COC(=O)CCC(=O)N1CCOCC1`, the inhibition (at 35 µM) was -1.1% (inactive).

For the compound `Cc1ccc(Cc2cnc(N)s2)o1`, the inhibition is, setting by setting: (at 35 µM) 47.2% (active); (confirmation repeats, at 20 µM) 56.6%.

As to `CCC(CC)C(=O)N1CCN(c2cccc(C)c2C)CC1`, under “at 35 µM”, the inhibition is -1.2% (inactive).

As to `CC(C)c1ccc(Cc2nnc(NCCCO)[nH]c2=O)cc1`, the inhibition (at 35 µM) was 3.4% (inactive).

On to `O=C(CN1CCC(O)(c2cccc(C(F)(F)F)c2)CC1)NCCc1ccccc1`, for which the inhibition (at 35 µM) is -5% (inactive).

On to `CCN1C(=O)/C(=c2\s/c(=C3\Sc4ccccc4N3C)c(=O)n2C)N(C)C1=S`, for which the inhibition (at 35 µM) is -6.7% (inactive).

Regarding `CC(NC(=O)COc1cccnc1[N+](=O)[O-])c1ccc(Cl)cc1Cl` (configuration not stated), the inhibition (at 35 µM) was 0.4% (inactive).

Take `CCCCOC(=O)c1[nH]c(C)c(C(=O)OC)c1C`: the inhibition (at 35 µM) is -3.8% (inactive).

Take `O=C(COC(=O)C12CC3CC(CC(C3)C1)C2)NCc1ccco1`: the inhibition runs as follows: (at 35 µM) 26% (active); (confirmation repeats, at 20 µM) 62.4%.

For `CC1CCCN(S(=O)(=O)c2ccc(-c3ccc(=O)[nH]n3)o2)C1` (configuration not stated), the inhibition (at 35 µM) was 3.3% (inactive).

As to `COc1ccc(C(=O)NCCNc2ccc([N+](=O)[O-])cn2)cc1`, under “at 35 µM”, the inhibition is -2.9% (inactive).

Consider `O=C(c1c(F)cccc1F)N1CCN(c2ncc(Br)cn2)CC1`, for which the inhibition (at 35 µM) is 0.7% (inactive).

As to `Cc1ccc(-c2nc(-c3ccncc3)no2)c(C)c1`, the inhibition (at 35 µM) is 9.6% (inactive).

Consider `COc1cccc(NC(=O)N2CCCC2C(=O)NC2CCCCC2)c1` (configuration not stated), for which the inhibition (at 35 µM) was -0.6% (inactive).

Turning to `CC(C)(C)C1C/C(=C/c2ccco2)C(=O)/C(=C/c2ccco2)C1` (configuration not stated), the inhibition reads like this: (at 35 µM) -1.8% (active); (confirmation repeats, at 20 µM) 53.3%.

As for `Cc1nc2nc(SCC(=O)NCc3ccco3)nn2c(C)c1Cc1ccccc1`, the inhibition (at 35 µM) was 10.6% (inactive).

`O=C1OC(/C=C/c2ccccc2)=NC/1=C/c1ccco1`: the inhibition (at 35 µM) is 16.6% (inactive) and the inhibition (confirmation repeats, at 20 µM) is 5.2%.

As to `CCC(CC)c1nnc(NC(=O)/C=C/c2ccco2)s1`, the inhibition is, setting by setting: (at 35 µM) 10% (inactive); (confirmation repeats, at 20 µM) 1.7%.

With `COc1ccc(C(=O)NCCSc2ccccc2C)cc1`, the inhibition (at 35 µM) was 1.1% (inactive).

With `NC(=O)COc1ccccc1C(=O)NC12CC3CC(CC(C3)C1)C2`, the inhibition (at 35 µM) was -0.3% (inactive).

On to `CC(=O)Cn1cnc2c(cnn2-c2ccccc2)c1=O`, for which the inhibition (at 35 µM) was -4.8% (inactive).

With `COC(=O)c1c(NC(=O)c2c(Cl)cnn2C)sc(C)c1C`, the inhibition (at 35 µM) is -5.8% (inactive).

With `CCN(CC)c1ccc2oc(=O)c(C)nc2c1`, the inhibition is, setting by setting: (at 35 µM) 116% (active); (confirmation repeats, at 20 µM) 62.7%.

Take `CN(C)CCCNC(=S)N1CCC(c2nc3ccccc3[nH]2)CC1`: the inhibition (at 35 µM) was -6% (inactive).

`CC(Cc1ccccc1)C(=O)N(C)Cc1ccccc1` (configuration not stated): for the setting “at 35 µM”, the inhibition is 2% (inactive).

Consider `COc1ccc(OC)c(-n2c(-c3ccn[nH]3)n[nH]c2=S)c1`, for which the inhibition (at 35 µM) was -4.8% (inactive).

In the case of `CCOC(OCC)c1ccc(/C=C\c2nccc(N)n2)cc1`, the inhibition (at 35 µM) was -16.6% (inactive).

For `Cc1ccc(OCC(=O)c2cc(C)n(Cc3ccco3)c2C)c([N+](=O)[O-])n1`, the inhibition reads like this: (at 35 µM) 40.8% (inactive); (confirmation repeats, at 20 µM) 34.4%.

Consider `CC(=O)N1CCSc2ccc(S(=O)(=O)N3CCC(C)CC3)cc21`, for which the inhibition (at 35 µM) is 0% (inactive).

Turning to `CC(=O)c1ccccc1OCc1ccc(C(=O)c2ccccc2)cc1`, under “at 35 µM”, the inhibition was 0.6% (inactive).

Turning to `COc1ccc(C(=O)NC(C)c2nccs2)cc1OC1CCN(C(C)C)CC1` (configuration not stated), the inhibition (at 35 µM) was 1.2% (inactive).

As to `COc1ccc(NC(=O)c2cc([N+](=O)[O-])ccc2NC(=O)CNC2CCCCC2C)c(OC)c1` (configuration not stated), where the note is “at 35 µM”, the inhibition was 9.1% (inactive).

Regarding `O=C(COc1ccc([N+](=O)[O-])cc1)Nc1ccc(N2CCCC2)cc1`, the inhibition (at 35 µM) is 7% (inactive).

As to `O=C(NCc1cccc(CNC(=O)Nc2cccc(O)c2)c1)Nc1cccc(O)c1`, under “at 35 µM”, the inhibition is 3.3% (inactive).

`COc1ccc(C(CNC(=O)c2ccc(S(=O)(=O)Nc3ccccc3F)cc2)N(C)C)cc1` (configuration not stated): the inhibition (at 35 µM) is 53.4% (active) and the inhibition (confirmation repeats, at 20 µM) amounted to 116%.

As to `Cc1ccc(/C=C/C(=O)Nc2ccc([N+](=O)[O-])c(NC(=O)/C=C/c3ccc(C)o3)c2)o1`, the inhibition is, setting by setting: (at 35 µM) 0% (active); (confirmation repeats, at 20 µM) 119%.

Consider `COc1ccc(CNC(=O)C(=O)NCC2OCCN2C(=O)c2ccc(OC)cc2)cc1` (configuration not stated), for which the inhibition (at 35 µM) was -1% (inactive).

For `COc1ccc(-c2cc(C(=O)N(C)Cc3ccc(OC)c(OC)c3OC)c3ccccc3n2)cc1OC`, the inhibition (at 35 µM) was 48% (inactive).

As for `CN1C(=O)/C(=C/c2ccco2)SC1=Nc1cccc(C(=O)O)c1`, the inhibition reads like this: (at 35 µM) -1.6% (active); (confirmation repeats, at 20 µM) 78.4%.

In the case of `O=C(/C=C/c1ccc([N+](=O)[O-])o1)NNC(=O)c1ccc(F)cc1`, where the note is “at 35 µM”, the inhibition is 8.2% (inactive).

Regarding `COc1ccc(CNC(=O)C(Cc2ccccc2)n2cccc2)cc1` (configuration not stated), the inhibition (at 35 µM) is 9.5% (inactive).

For `CN(C(=O)c1cccc(OC2CCN(S(=O)(=O)N(C)C)CC2)c1)C1CCOC1` (configuration not stated), the inhibition (at 35 µM) was 17.8% (inactive).

As to `COc1ccccc1CNS(=O)(=O)CC12CCC(CC1=O)C2(C)C` (configuration not stated), where the note is “at 35 µM”, the inhibition was 3.9% (inactive).

For the compound `CCOC(=O)CNC(=O)CSc1nc2cccnc2n1CC`, the inhibition (at 35 µM) is 23.1% (inactive).

As for `COCC(C)n1c(C)cc(C(=O)COc2ccc(C)nc2[N+](=O)[O-])c1C` (configuration not stated), the inhibition was -2.1% (active) (at 35 µM) and 57.1% (confirmation repeats, at 20 µM).

`COCc1cc(C)n(CC(=O)NCC2CCCO2)c(=O)c1C#N` (configuration not stated): for the setting “at 35 µM”, the inhibition was -1.9% (inactive).

With `COc1cc(C(=O)Nn2c(CC(C)C)nc3ccccc3c2=O)cc(OC)c1OC`, where the note is “at 35 µM”, the inhibition was 1.2% (inactive).

Take `CCc1nnc(NC(=O)/C=C/c2ccc(C)o2)s1`: the inhibition reads like this: (at 35 µM) 4.4% (active); (confirmation repeats, at 20 µM) 56.5%.

Take `N#Cc1ccccc1CN1C(=O)S/C(=C/c2cccn2-c2cccc(C(=O)O)c2)C1=O`: the inhibition reads like this: (at 35 µM) 37.4% (active); (confirmation repeats, at 20 µM) 65.8%.

Regarding `CS(=O)(=O)NCc1ccc(C(=O)NCc2ccccc2)cc1`, the inhibition (at 35 µM) is 48.1% (inactive).

For `CC(C)(C)C1CCC(C(=O)NCC(c2cccs2)N2CCOCC2)CC1` (configuration not stated), the inhibition (at 35 µM) is 15.6% (inactive).

Turning to `S=C(NCc1ccco1)Nc1ccc2c(c1)OCCO2`, the inhibition reads like this: (at 35 µM) 76.8% (active); (confirmation repeats, at 20 µM) 58.4%.

In the case of `Cc1[nH]c2ccccc2c1C(=O)CN1CCCC(C)C1` (configuration not stated), under “at 35 µM”, the inhibition was 8.2% (inactive).

Turning to `O=C(NCCCNCc1ccccc1)c1ccc(/C=N/O)nc1`, the inhibition (at 35 µM) was -3.1% (inactive).

In the case of `CCCC(=O)N1CCc2[nH]c3ccccc3c2C1`, under “at 35 µM”, the inhibition is 14.1% (inactive).

With `O=[N+]([O-])c1cc(Cl)cc(/C=N/NC(=S)Nc2cc(S(=O)(=O)N3CCOCC3)ccc2Cl)c1O`, the inhibition (at 35 µM) is 70.2% (active).

For `CC(=O)NC(Cc1ccc(F)c(F)c1)C(=O)NC1CCN(C(=O)c2ccc(C)cc2)CC1` (configuration not stated), where the note is “at 35 µM”, the inhibition is 1.9% (inactive).
